Values joined by “and” are separate entries in the source; they are usually repeats but may differ in a detail not shown here. Equal entries are not always repeated. In all, about 5,500 compounds went through this assay and about 2,000 (36%) were called active. Not shown: some 18% with an inconclusive outcome. Rule as the data show it: active = normalized growth mostly below about 0.91 (no sharp cut-off); inconclusive = no clear call, values can overlap the other calls; inactive = mostly above about 0.92. This is one part of the list.
Test: chemical genetic growth profiling, strain panel (AID 1159580);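 also: tested at 20 µM; growth read once vehicle control cultures reached saturation at 30 °C; 1 = growth at the plate median or of vehicle wells; lower values mean less growth of the strain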
Settings: S. cerevisiae deletion strains, growth OD

Measured: normalized growth

OC1C(O)C(O)C(O)C(O)C1O (stereo not given)
inactive: locus YAL013W, strain DEP1, active compounds read low 0.998 | locus YAL021C, strain ccr4, active compounds read low 0.996 | locus YAL026C, strain drs2, active compounds read low 1 | locus YAL030W, strain snc1, active compounds read low 0.997 | locus YBL061C, strain skt5, active compounds read low 0.998 | locus YBR009C, strain hhf1, active compounds read low 1.01 | locus YBR021W, strain FUR4, active compounds read low 1.08 | locus YBR023C, strain chs3, active compounds read low 0.997 | locus YBR171W, strain sec66, active compounds read low 1 | locus YBR229C, strain ROT2, active compounds read low 0.957 | locus YBR231C, strain swc5, active compounds read low 0.999 | locus YBR279W, strain paf1, active compounds read low 1 | locus YCL011C, strain gbp2, active compounds read low 1.01 | locus YCL016C, strain dcc1, active compounds read low 1.01 | locus YCL029C, strain bik1, active compounds read low 0.981 | locus YCL061C, strain MRC1, active compounds read low 0.996 | locus YCL069W, strain vba3, active compounds read low 0.999 | locus YCR088W, strain abp1, active compounds read low 1 | locus YDL005C, strain med2, active compounds read low 1 | locus YDL035C, strain GPR1, active compounds read low 1 | locus YDL040C, strain nat1, active compounds read low 1 | locus YDL074C, strain BRE1, active compounds read low 0.962 | locus YDL101C, strain DUN1, active compounds read low 0.989 | locus YDL134C, strain PPH21, active compounds read low 0.99 | locus YDL185W, strain tfp1, active compounds read low 0.966 | locus YDL192W, strain arf1, active compounds read low 0.977 | locus YDR001C, strain nth1, active compounds read low 0.998 | locus YDR069C, strain doa4, active compounds read low 0.999 | locus YDR101C, strain arx1, active compounds read low 0.976 | locus YDR137W, strain rgp1, active compounds read low 1 | locus YDR150W, strain NUM1, active compounds read low 0.99 | locus YDR159W, strain sac3, active compounds read low 0.993 | locus YDR162C, strain NBP2, active compounds read low 0.994 | locus YDR195W, strain ref2 0.984 | locus YDR297W, strain sur2, active compounds read low 1 | locus YDR318W, strain mcm21, active compounds read low 0.992 | locus YDR334W, strain swr1, active compounds read low 0.994 | locus YDR335W, strain msn5, active compounds read low 1 | locus YDR388W, active compounds read low 0.989 | locus YDR392W, strain spt3, active compounds read low 0.999 | locus YDR502C, strain sam2, active compounds read low 0.986 | locus YEL003W, strain gim4, active compounds read low 1.01 | locus YEL037C, strain rad23, active compounds read low 1 | locus YEL061C, strain CIN8 (second series), active compounds read low 1 | locus YEL061C, strain CIN8, active compounds read low 0.983 | locus YER015W, strain faa2, active compounds read low 0.993 | locus YER016W, strain bim1, active compounds read low 0.991 | locus YER110C, active compounds read low 0.982 | locus YER111C, strain swi4, active compounds read low 1 | locus YER155C, strain BEM2 (second series), active compounds read low 1.01 | locus YER155C, strain BEM2, active compounds read low 0.999 | locus YER167W, strain BCK2, active compounds read low 0.995 | locus YFR010W, strain ubp6, active compounds read low 1 | locus YGL078C, strain dbp3, active compounds read low 0.973 | locus YGL086W, strain mad1, active compounds read low 0.979 | locus YGL167C, strain pmr1, active compounds read low 1 | locus YGL173C, strain kem1, active compounds read low 1.01 | locus YGL227W, strain vid30, active compounds read low 1.01 | locus YGL240W, strain doc1, active compounds read low 0.989 | locus YGL248W, strain PDE1, active compounds read low 0.969 | locus YGL253W, strain hxk2, active compounds read low 1 | locus YGR135W, strain pre9, active compounds read low 1.02 | locus YGR252W, strain gcn5, active compounds read low 0.924 | locus YHR013C, strain ard1, active compounds read low 1 | locus YHR027C, strain rpn1, active compounds read low 1 | locus YHR030C, strain SLT2, active compounds read low 0.975 and 1 | locus YHR079C, strain IRE1 (second series), active compounds read low 0.99 | locus YHR079C, strain IRE1, active compounds read low 0.973 | locus YHR094C, strain hxt1, active compounds read low 0.996 | locus YHR129C, strain ARP1, active compounds read low 0.993 | locus YHR142W, strain chs7, active compounds read low 1.01 | locus YHR200W, strain rpn10, active compounds read low 0.971 | locus YIL066C, strain RNR3, active compounds read low 0.979 | locus YIL073C, strain SPO22, active compounds read low 0.994 | locus YIL125W, strain kgd1, active compounds read low 0.98 | locus YIR030C, strain dcg1, active compounds read low 0.995 | locus YJL092W, strain hpr5, active compounds read low 1 | locus YJL095W, strain BCK1 (second series), active compounds read low 1 | locus YJL095W, strain BCK1, active compounds read low 0.991 | locus YJL115W, strain asf1, active compounds read low 1 | locus YJL129C, strain trk1, active compounds read low 1.02 | locus YJL134W, strain LCB3, active compounds read low 0.995 | locus YJL154C, strain vps35, active compounds read low 1 | locus YJL164C, strain tpk1, active compounds read low 0.999 | locus YJL166W, strain qcr8, active compounds read low 1.01 | locus YJL168C, strain set2, active compounds read low 0.998 | locus YJL187C, strain SWE1 (second series), active compounds read low 0.97 | locus YJL187C, strain SWE1, active compounds read low 1.01 | locus YJR043C, strain POL32, active compounds read low 0.995 | locus YJR066W, strain TOR1, active compounds read low 0.956

From PubChem BioAssay AID1159580 (chemical genetic matrix, 2015)
